# Screens: PubChem BioAssay, National Center for Advancing Translational Sciences (NCATS)
# D2 ag-1 = Beta-Arrestin HTS for Positive Allosteric Modulators of the Human D2 Dopamine Receptor: Agonists; AID 624465, 2012; DiscoveRx PathHunter D2 beta-arrestin, luminescence, 90 min; 100% = 57 uM dopamine signal; hit rate 0.084% among 360,000; activation, % (test concentration not listed); D(2) dopamine receptor (Homo sapiens), P14416; in the data active = activation above about 40%
# Target sequence (P14416 whole entry, looked up): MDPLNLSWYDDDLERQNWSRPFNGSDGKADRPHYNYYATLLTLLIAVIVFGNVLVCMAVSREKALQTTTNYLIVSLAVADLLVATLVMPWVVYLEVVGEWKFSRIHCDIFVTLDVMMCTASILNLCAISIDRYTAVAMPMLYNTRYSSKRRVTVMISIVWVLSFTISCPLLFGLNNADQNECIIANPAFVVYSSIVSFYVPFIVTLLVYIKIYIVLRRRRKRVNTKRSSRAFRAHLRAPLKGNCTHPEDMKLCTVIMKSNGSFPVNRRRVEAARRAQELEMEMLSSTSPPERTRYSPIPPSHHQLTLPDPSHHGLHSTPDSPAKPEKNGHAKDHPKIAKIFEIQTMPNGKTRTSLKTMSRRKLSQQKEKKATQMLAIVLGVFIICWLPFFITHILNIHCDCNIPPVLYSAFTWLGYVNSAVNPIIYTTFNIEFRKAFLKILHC
#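 Agonist mode: compounds alone added to overnight-plated D2 PathHunter cells for 90 min at 37 C, with 57 uM final dopamine (EC100) defining full response. Beta-arrestin recruitment detected by chemiluminescent reagent, read after 1 h at ambient temperature.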
# D2 PAM-1 = Beta-Arrestin HTS for Positive Allosteric Modulators of the Human D2 Dopamine Receptor: Potentiators. DiscoveRx D2 beta-arrestin cells, luminescence, 90 min; 100% = 57 uM dopamine signal. hit rate 0.23% among 360,000. potentiation, % (concentration not given with the values). D(2) dopamine receptor (Homo sapiens), P14416. AID 624464, 2012; in the data active = potentiation above about 50%
#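 PathHunter D2 cells, attached overnight at 37 deg C, received compound in DMSO plus dopamine at EC20 (50 nM final) for 90 min at 37 deg C. Beta-arrestin recruitment was read as luminescence after 1 h with detection reagent at ambient temperature.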
# D2 PAM-2 = HTS Assay for Positive Allosteric Modulators of the Human D2 Dopamine Receptor: Primary Screen for Potentiators. HEK293 T-REx D2, calcium flux, EC20 dopamine potentiation. D(2) dopamine receptor (Homo sapiens), P14416. AID 485347, 2010. potentiation, % at 10 µM. hit rate 0.34% among 340,000;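 active = potentiation over 3 SD above the plate norm, cut at about 30% in these data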; note: 0% is about no effect
#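 Calcium flux readout, no-wash dye, 1 read/s. Inducible HEK293 Trex D2 line, overnight 30 C. Compound alone 180 s (agonist flags), then EC20 dopamine, another 180 s to score potentiation.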
# D2 ag-2 = HTS Assay for Allosteric Agonists of the Human D2 Dopamine Receptor: Primary Screen for Agonists. hit rate 0.53% among 340,000. activation, % at 2 µM. HEK293 T-REx D2 cells, calcium flux agonist mode;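 active = activation over 3 SD above normal in the single-dose calcium agonist read, cut at about 30% in these data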; note: 0% is about no effect
#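 HEK293 Trex D2 cells, tetracycline-induced, o/n 30 C 5% CO2; no-wash Ca dye, RT 30–90 min; 10-cycle baseline, 23 nl cpd added, kinetic Ca read 180 s; agonist hits = positive Ca response.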
# D2 antag = HTS Assay for Allosteric Antagonists of the Human D2 Dopamine Receptor: Primary Screen for Antagonists. D(2) dopamine receptor (Homo sapiens), P14416. HEK293 TREx D2 cells, calcium flux, dopamine EC80. inhibition, % at 10 µM. hit rate 2% among 340,000; in the data active = inhibition above about 30%; inactive = below that, where a call was filed; note: 0% is about no effect
#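 Cells plated overnight at 30 C with tetracycline; no-wash calcium dye, 30–90 min RT; 10 s baseline; compound pinned; 180 s read; EC80 dopamine added; another 180 s read.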
# Numbers without * were called inactive; ? = inconclusive; . = no result shown; ! = repeats disagree. Only some compounds are listed: those with a hit (about 2.4% of all), similar ones and a draw of the others.
SMILES,D2 ag-1,D2 PAM-1,D2 PAM-2,D2 ag-2,D2 antag
CCc1cccc(NC(=O)c2ccc(CNS(=O)(=O)c3ccc4c(c3)C(C)(C)C(=O)N4C)cc2)c1,.,.,1,0,.
Cc1cccc(N2CCN(c3ccc4cc(S(=O)(=O)N5CCC(C)CC5)ccc4n3)CC2C)c1 (centres undefined),.,.,9,0,.
CCN(CCCn1c(=S)[nH]c2ncccc2c1=O)c1ccccc1,-2,-6,1,-1,-2
COc1ccc(-c2nc3scc(CCNS(=O)(=O)c4ccc(Oc5ccccc5)cc4)n3n2)cc1OC,.,.,3,0,.
Cc1ccccc1C(=O)NC1CCN(C(=O)NC2CCCCC2)CC1,9,-2,0,-1,-7
O=[N+]([O-])c1ccccc1OCCCNCc1ccccc1,-4,-19,-17,0,38*
CC(C)OC(=O)c1cc2c(ccn2C)n1CC(=O)N1CCC(Cc2ccccc2)CC1,-5,-8,105*,1,-7
O=C1NC(NS(=O)(=O)c2ccccc2)(C(F)(F)F)C(=O)N1c1ccc(F)cc1 (centres undefined),-5,-3,5,-1,33*
Cc1cccc(N2CCN(C(=O)CCS(=O)(=O)c3ccc4c(c3)oc(=O)n4C)CC2)c1C,4,-18,-10,3,15
CCc1ccc(N=C2NC(=O)/C(=C/c3cc(OC)c(O)c(OC)c3)S2)cc1,?,-55,-21,5,15
O=C(CCN1CCN(c2ccccc2F)CC1)c1ccc(Br)cc1,1,-13,-18,10,34*
Cc1cccc(C(=O)NC2CC3CCCC(C2)N3Cc2ccccc2)c1 (centres undefined),-4,-10,-18,0,81*
On1onc2c3cc(-c4ccccc4)nc3ccc21,14,59*,1,0,-3
Cc1nc2ccn(Cc3ccco3)c(=O)c2cc1C(=O)Nc1ccc(F)cc1,.,.,10,1,.
CCCN(Cc1cccs1)C(=O)Nc1ccc(Br)c(C)c1,.,.,-8,-1,.
CC(C)N1CCc2c(sc(NC(=O)CCS(=O)(=O)c3ccccc3)c2C#N)C1,-4,-3,9,0,34*
O=C(NCc1ccc2c(c1)CCO2)Nc1cccc(C(F)(F)F)c1,-2,-14,-8,0,40*
CCC(=O)NC1=C(Cl)C(=O)C(NC(=O)CC)=C(Cl)C1=O,42*,-60,1,2,-8
CCc1ccc(CNC(=O)C2CCCN(c3nn4cc(-c5ccc(F)cc5)nc4s3)C2)cc1 (centres undefined),.,.,-19,0,.
CCC(C)NC(=O)c1cnn(-c2ccc(Cl)cc2)c1C1CCN(C(=O)OC(C)(C)C)CC1 (centres undefined),.,.,6,0,.
Cc1ccc(-c2cn3c(n2)sc2cc(C(=O)NCCC4=CCCCC4)ccc23)c(C)c1,.,.,6,1,.
COc1ccc(OC)c(NC(=O)c2cnn(-c3ccc(C)cc3)c2C2CCNCC2)c1,.,.,-6,0,.
COc1ccc2oc(C)c(C(=O)c3ccc([N+](=O)[O-])cc3)c2c1,?,84*,14,19,-2
CC(C)(C)C(=O)n1nc(-c2ccccc2)oc1=O,1,-27,-2,1,31*
O=C(CC1SC(N2CCOCC2)=NC1=O)Nc1ccc(Cl)cc1 (centres undefined),-4,-38,-25,0,58*
SMILES,D2 ag-1,D2 PAM-1,D2 PAM-2,D2 ag-2,D2 antag
Cc1ccc(C(=O)COC(=O)C2CC(=O)N(c3nc(-c4ccccc4)cs3)C2)cc1 (centres undefined),-3,-4,10,1,34*
COc1ccc(CCNc2nc(SCc3ccc(F)cc3)nc3ccccc23)cc1OC,.,.,7,-1,.
CC(C)N1CCc2c(sc(NC(=O)CCc3ccccc3)c2C(N)=O)C1,-1,-4,25,-1,10
O=c1ccc(/C=C/c2ccccc2)nn1Cc1ccc(Cl)cc1Cl,-10,-11,2,1,-7
COc1ccc(-c2cc(C(=O)NCc3ccc(Cl)cc3)no2)cc1OC,2,0,-7,0,-7
Cc1ccc(CCNC(=O)C2CCN(S(=O)(=O)c3c(C)nn(C)c3C)CC2)cc1,-1,-4,-8,0,-30
CN(C)Cc1c(O)ccc2cc(-c3nc4ccccc4n3C)c(=O)oc12,3,-2,4,20,14
N/C(=N\OC(=O)c1ccc(Cl)c([N+](=O)[O-])c1)c1ccccn1,10,?,36*,5,6
CCN1/C(=C/C=C/c2oc3ccc(-c4ccccc4)cc3[n+]2CC)Oc2ccc(-c3ccccc3)cc21,-6,-24,-26,149*,76*
COc1cc2[nH]c(C(=O)NCc3ccccc3)cc2c(OC)c1OC,1,-21,-15,-1,84*
O=C1N/C(=N\S(=O)(=O)c2ccccc2)S/C1=C\c1cc([N+](=O)[O-])ccc1O,-13,-25,-4,33*,-19
O=S1(=O)CC(O)C(NCc2ccco2)C1 (centres undefined),0,-11,-6,1,34*
COc1ccc(-c2noc(C3CC(=O)N(c4ccc(C)c(F)c4)C3)n2)c(OC)c1 (centres undefined),.,.,4,0,.
CCOC(=O)c1ccccc1NC(=O)CSc1nccn1C,-2,-21,53*,1,-1
Cc1cc(OCCN2CCN(S(=O)(=O)c3ccccc3F)CC2)ccc1C(C)C,-2,-21,66*,1,-6
COc1ccccc1N1CCN(S(=O)(=O)CCNC(=O)COc2ccccc2)CC1,0,-17,.,.,.
Nc1ncnc(Nc2ccccn2)c1[N+](=O)[O-],-2,-7,9,0,31*
O=C1/C(=C/c2ccc(Cl)cc2)SC(=S)N1CCC(=O)N1CCCCC1CCO (centres undefined),4,-12,8,0,31*
CC(C)CN1CCC(=O)N([C@H](CSc2ccc(Br)cc2)Cc2ccccc2)CC1,2,-9,-10,0,36*
COc1ccc(/C=C/C(=O)OCC(=O)c2ccc[nH]2)cc1,-1,1,-12,0,38*
COc1ccc(-c2c(-c3cc(OC)cc(OC)c3)n(C)c3ccc(-c4cnc(N)nc4)cc23)cc1,-4,-4,.,.,.
Cc1ccc(CSCC(=O)Nc2ccccc2C(=O)O)cc1,5,52*,-1,-3,-9
O=C(CSC1=Nc2ccccc2N=C(c2ccc(F)cc2)C1)NCc1ccc(Cl)cc1,.,.,-3,-1,.
